# Calls of active or inactive are those of the source.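 How the source made its calls: active means response changes with concentration, giving a dose-dependent curve as judged by the depositor; inactive means the rest, with no dose-dependent response.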
# Target: Muscarinic acetylcholine receptor M3 (Rattus norvegicus) (UniProt P08483)
# Assay: rat M3 muscarinic receptor PAM counter-screen, SAR follow-up, selectivity assay for M4 PAM optimization project, CHO-K1 cells, calcium fluorescence, ACh EC20 (AID 623943)
# Conditions: CHO-K1 rM3, calcium fluorescence, PAM mode with ACh EC20; series mostly up to 30 µM
row,Compound,outcome
1,Cc1nc2sc(C(=O)NCc3cccnc3)c(N)c2c(C)c1Cl,inactive
2,Cc1nc2sc(C(=O)NCc3ccc4c(c3)OCO4)c(N)c2c(C)c1Cl,inactive
3,Cc1nc2sc(C(=O)NCc3cccc(F)c3F)c(N)c2c(C)c1Cl,inactive
4,COc1ccc(C)c2sc(NC(=O)c3ccncc3)nc12,inactive
5,Cc1nc2sc(C(=O)NCc3nccs3)c(N)c2c(C)c1Cl,inactive
6,Cc1nc2sc(C(=O)NCCc3ccncc3)c(N)c2c(C)c1Cl,inactive
7,Cc1nc2sc(C(=O)NC3CC3)c(N)c2c(C)c1Cl,inactive
8,Cc1nc2sc(C(=O)NCc3ccccc3)c(N)c2c(C)c1Cl,inactive
9,Cc1nc2sc(C(=O)NCc3ccncc3)c(N)c2c(C)c1Cl,inactive
10,Cc1nc2sc(C(=O)NCc3ccncn3)c(N)c2c(C)c1Cl,inactive
